From PubChem BioAssay
The list is not random: actives were taken first. Their share in the collection is about 4.1%.
hcDAF-12 act: H. contortus DAF-12 activation, primary screen | activation, % at 6.8 µM | actives 1.4% (n = 370,000) | HEK293 hcDAF-12 lit1-tk-luc reporter, luminescence; 0% DMSO, 100% Δ7-dafachronic acid | AID 652067;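 active means activation above the mean of all tested compounds plus 3 SD, cut at about 5.5% in these data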;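 further: 100% = response to 3 µM Δ7-dafachronic acid high control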
hgDAF-12 ag: agonists of H. glycines DAF-12 nuclear receptor; HEK293 GAL4-hgDAF12 UAS-luciferase reporter, agonist luminescence; normalized to butyrate control; actives 1.8% (n = 370,000); AID 687014; activation, % at 6.8 µM;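 active means activation above a cutoff set at the mean of all screened compounds plus 3 SD, cut at about 10% in these data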;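 further: 0% = DMSO wells and 100% = sodium butyrate wells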
ssDAF-12 act: activators of S. stercoralis DAF-12 nuclear receptor | actives 1% (n = 370,000) | activation, % at 6.8 µM | HEK293 ssDAF-12/GRIP1 lit1-tk-luc reporter, luminescence; % of 3 µM dafachronic acid response;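 active means activation above the mean over all tested compounds plus 3 SD, cut at about 0.9% in these data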;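 further: 0% = DMSO-only wells and 100% = 3 µM delta7-dafachronic acid wells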
DAX1 inh-1: blocks DAX1 repression of SF-1 activated StAR promoter; HEK293T StAR-luciferase reporter, SF-1/DAX-1 repression relief; inhibition, % at 6.8 µM; actives 1.1% (n = 370,000); AID 652010;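 active means inhibition above the mean over all tested compounds plus 3 SD, cut at about 3.6% in these data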;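 further: 0% = DAX-1 cells with DMSO and 100% = cells lacking DAX-1 with DMSO; higher inhibition means more luminescence from relief of DAX-1 repression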
DAX1 inh-2: inhibitors of human orphan nuclear receptor DAX1 (NR0B1); actives 0.99% (n = 340,000); inhibition, % at 6.75 µM; AID 504766; HEK293 Gal4-DAX1 luciferase reporter, luminescence;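 active means inhibition above the mean over all tested compounds plus 3 SD, cut at about 4.2% in these data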;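 further: 0% = DAX1-transfected cells with DMSO and 100% = empty-vector control cells with DMSO; inhibition shows as a rise in luminescence from relieved DAX1 repression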
Target sequence (P51843 207-470 limits assumed): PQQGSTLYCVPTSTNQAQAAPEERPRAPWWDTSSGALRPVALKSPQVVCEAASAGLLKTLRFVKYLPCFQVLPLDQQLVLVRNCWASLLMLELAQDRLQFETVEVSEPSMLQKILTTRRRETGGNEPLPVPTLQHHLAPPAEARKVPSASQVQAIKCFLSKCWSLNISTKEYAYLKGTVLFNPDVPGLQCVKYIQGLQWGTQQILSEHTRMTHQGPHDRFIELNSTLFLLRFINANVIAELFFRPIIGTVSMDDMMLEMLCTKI
* marks the source's active call; other numbers are inactive results; ! = not active in a repeat.

`Cc1nn(-c2ccccc2)c(N)c1C(O)(CSc1nccn1C)C(F)(F)F` (centres undefined) gave hcDAF-12 act -2, hgDAF-12 ag 1, ssDAF-12 act 0.9*, DAX1 inh-1 0 and DAX1 inh-2 0.
For O=C(O)c1cccc(NC(=O)c2cccc(S(=O)(=O)N3CCc4ccccc43)c2)c1 the results were hcDAF-12 act -2, hgDAF-12 ag -2, ssDAF-12 act -1, DAX1 inh-1 -1 and DAX1 inh-2 4.6*.
For CCOC(=O)CN1C(=O)S/C(=C/c2ccc(C)o2)C1=O the results were hcDAF-12 act -2, hgDAF-12 ag 4, ssDAF-12 act -1, DAX1 inh-1 1 and DAX1 inh-2 0.
`CC(C)(C)c1ccc(C(=O)NC(=S)N2CCCC2)cc1` gave hcDAF-12 act 4, hgDAF-12 ag 3, ssDAF-12 act 1.8*, DAX1 inh-1 1 and DAX1 inh-2 1.
Cc1ccccc1OCCCCn1cnc2ccccc21 was read as hcDAF-12 act -3, hgDAF-12 ag -5, ssDAF-12 act -2, DAX1 inh-1 -2 and DAX1 inh-2 -4.
Screening NC(=O)C1CC(=O)N(c2ccc(OCc3ccc(Cl)cc3Cl)cc2)C1 (centres undefined) returned hcDAF-12 act -1, hgDAF-12 ag 2, ssDAF-12 act -1, DAX1 inh-1 0 and DAX1 inh-2 -1.
Screening Cc1ccc(NC(=O)COC(=O)C2CCN(c3ccc(C(F)(F)F)cn3)CC2)cc1 returned hcDAF-12 act -1, hgDAF-12 ag 0, ssDAF-12 act -1, DAX1 inh-1 1 and DAX1 inh-2 1.
Screening Cc1ccc(C(=O)COc2ncnc3cc(Cl)ccc23)cc1 returned hcDAF-12 act 0, hgDAF-12 ag -2, ssDAF-12 act -1 and DAX1 inh-1 0.
`Cc1ccc(-c2nnc(SCC(=O)Nc3ccc(-c4nc5ccc(C)cc5s4)cc3)n2Cc2ccco2)cc1` gave hcDAF-12 act -1, hgDAF-12 ag 11*, ssDAF-12 act -1 and DAX1 inh-1 -1.
For Cc1ccc(OCC(=O)NC2CCS(=O)(=O)C2)c([N+](=O)[O-])n1 (centres undefined) the results were hcDAF-12 act -1, hgDAF-12 ag 5, ssDAF-12 act -1, DAX1 inh-1 0 and DAX1 inh-2 0.
`CN1CCN(/N=C/c2ccc(OCc3ccccc3)cc2)CC1` gave hcDAF-12 act 3, hgDAF-12 ag 8, ssDAF-12 act 0, DAX1 inh-1 0 and DAX1 inh-2 6.0*.
For CCOC(=O)c1ccc(NC(=O)CSc2nc(N3CCOCC3)nc(N3CCOCC3)n2)cc1 the results were hcDAF-12 act -1, hgDAF-12 ag 1, ssDAF-12 act 0, DAX1 inh-1 -1 and DAX1 inh-2 0.
Screening CC(C)(C)c1ccc(/C=N/Nc2cccc(C(=O)O)c2)cc1 returned hcDAF-12 act 4, hgDAF-12 ag 12*, ssDAF-12 act -1, DAX1 inh-1 4.0* and DAX1 inh-2 -4.
CC1CCN(C(=O)Cn2c(=O)oc3cc(S(=O)(=O)N4CCCCC4)ccc32)CC1 was read as hcDAF-12 act -1, hgDAF-12 ag -1, ssDAF-12 act -1, DAX1 inh-1 2 and DAX1 inh-2 4.9*.
Cc1ccc(C(=O)Nc2nc(=O)[nH]s2)cc1 was read as hcDAF-12 act 0, hgDAF-12 ag 1, ssDAF-12 act -1, DAX1 inh-1 0 and DAX1 inh-2 4.4*!.
For CCN1C(=O)C(=CC=CN(C)c2ccccc2)SC1=S the results were hcDAF-12 act 0, hgDAF-12 ag 7, ssDAF-12 act 0, DAX1 inh-1 2 and DAX1 inh-2 4.7*.
For O=C(CSCc1ccccc1Cl)Nc1ccc2c(c1)OCCO2 the results were hcDAF-12 act 3, hgDAF-12 ag 11*, ssDAF-12 act -1, DAX1 inh-1 3 and DAX1 inh-2 5.8*.
For Brc1ccc2nc(-c3ccco3)c(Cc3ccsc3)n2c1 the results were hcDAF-12 act 2, hgDAF-12 ag 1, ssDAF-12 act 1.0* and DAX1 inh-1 -1.
For Cc1ccc(NC(=O)C2CC2c2ccccc2)c([N+](=O)[O-])c1 (centres undefined) the results were hcDAF-12 act 2, hgDAF-12 ag 5, ssDAF-12 act -1, DAX1 inh-1 1 and DAX1 inh-2 6.0*.
For COCCn1c(C)cc(/C=C(\C#N)C(=O)OCC(=O)Nc2ccc(S(N)(=O)=O)cc2)c1C the results were hcDAF-12 act 6.4*, hgDAF-12 ag 8, ssDAF-12 act 0, DAX1 inh-1 -1 and DAX1 inh-2 5.0*.
`N=C(N)c1ccc(/C=C/c2ccc(C(=N)N)cc2O)cc1` gave hcDAF-12 act -2, hgDAF-12 ag 2, ssDAF-12 act -1, DAX1 inh-1 0 and DAX1 inh-2 5.1*.
CCOn1c(=O)c(-c2cc3ccccc3o2)[n+]([O-])c2ccccc21 was read as DAX1 inh-2 1.
Screening COc1ccccc1CNC(=O)c1ccc(Cl)c(NC2=NC3CS(=O)(=O)CC3S2)c1 (centres undefined) returned hcDAF-12 act 4, hgDAF-12 ag -1, ssDAF-12 act -1, DAX1 inh-1 1 and DAX1 inh-2 1.
Screening CC(=O)Nc1ccc(N=Nc2ccc(O)cc2)cc1 returned hcDAF-12 act 4, hgDAF-12 ag 12*, ssDAF-12 act 0, DAX1 inh-1 2 and DAX1 inh-2 2.
Screening CSc1nc(N)nc(C2CC2)n1 returned hcDAF-12 act 1, hgDAF-12 ag -1, ssDAF-12 act -1, DAX1 inh-1 0 and DAX1 inh-2 4.8*.
O=C(/C=C/c1ccco1)Nc1cc(Cl)ccc1C(=O)O was read as hcDAF-12 act -1, hgDAF-12 ag 1, ssDAF-12 act -1, DAX1 inh-1 0 and DAX1 inh-2 -1.
For CN(CC(=O)N1CCN(c2ncccn2)CC1)S(=O)(=O)c1ccc(Cl)cc1 the results were hcDAF-12 act -1, hgDAF-12 ag -2, ssDAF-12 act 2.2*, DAX1 inh-1 1 and DAX1 inh-2 0.
Screening CCCNC(=O)C1CC(c2ccccc2[N+](=O)[O-])=NO1 (centres undefined) returned hcDAF-12 act 3, hgDAF-12 ag 2, ssDAF-12 act -1, DAX1 inh-1 0 and DAX1 inh-2 1.
`O=C(COc1ccc2c(c1)CCC2)NCc1ccccc1` gave hcDAF-12 act -2, hgDAF-12 ag -1, ssDAF-12 act -2, DAX1 inh-1 -1 and DAX1 inh-2 -1.
For CCCCc1nnc(NC(=O)Cn2cnc3ccccc3c2=O)s1 the results were hcDAF-12 act 0, hgDAF-12 ag -3, ssDAF-12 act -2, DAX1 inh-1 -1 and DAX1 inh-2 0.
`CCN1CCN(CC(=O)N/N=C/c2ccc(F)cc2F)CC1` gave hcDAF-12 act 0, hgDAF-12 ag 1, ssDAF-12 act 1.1*, DAX1 inh-1 0 and DAX1 inh-2 -1.
